Compound activity (PubChem)
This is a sample that favours compounds with a hit; in the whole collection about 4.1% have one here.
NSD2 inh = inhibitors of human histone methyltransferase NSD2 | NSD2 peptide methylation, AlphaScreen, 120 min | inhibition, % at 12.5 µM | hit rate 0.54% among 310,000 | O96028 | AID 743445; in the data active = inhibition above about 50%
HIV Env fusion = inhibitors of HIV Env-mediated cell fusion. HeLa-JRFL Env/CEM21 cell fusion, luciferase. inhibition, % at 12.3 µM. hit rate 1.1% among 360,000. AID 651610;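 active = mean replicate inhibition score of at least 50 and every replicate individually at or above 50; inconclusive = only one of the two criteria met; inactive = mean below 50 and not all replicates reaching 50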;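 note: 0% = plate neutral controls and 100% = maraviroc near 300 nM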
ALR H2O2 inh = human ALR oxidase inhibition via reduced H2O2 | AID 485317 | inhibition, % (test concentration not listed) | purified ALR, DTT oxidation, H2O2 HRP-luminol luminescence | P55789 | hit rate 3.8% among 290,000;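 active = mean replicate inhibition above about 79%, with every replicate also reaching it, limit read from the data; inconclusive = only one of the two criteria met; inactive = mean below limit and not every replicate reaching it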
Target sequence (P55789 whole entry, looked up): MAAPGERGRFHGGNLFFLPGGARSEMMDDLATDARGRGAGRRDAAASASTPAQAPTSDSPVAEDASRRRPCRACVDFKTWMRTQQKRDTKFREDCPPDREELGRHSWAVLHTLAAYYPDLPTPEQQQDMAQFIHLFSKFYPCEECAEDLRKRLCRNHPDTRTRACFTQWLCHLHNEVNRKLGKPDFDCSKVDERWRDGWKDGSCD
Casp6 inh = caspase-6 (human) enzyme inhibition | P55212 | purified caspase-6, Z-VEID-R110 cleavage fluorescence | inhibition, % at 12.5 µM | hit rate 0.53% among 350,000 | AID 686996;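 active = mean inhibition across replicates at least about 35%, with every replicate also reaching that limit, limit read from the data; inconclusive = only one of the two criteria met; inactive = neither criterion met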;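 note: 0% = median of neutral control wells and 100% = no fluorescence left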
Target sequence (P55212 24-179 limits assumed): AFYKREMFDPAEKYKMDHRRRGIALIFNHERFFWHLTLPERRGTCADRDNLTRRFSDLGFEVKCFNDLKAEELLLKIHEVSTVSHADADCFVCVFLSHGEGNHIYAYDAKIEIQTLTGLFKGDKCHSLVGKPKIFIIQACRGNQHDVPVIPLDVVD
Target sequence (P55212 194-293 limits assumed): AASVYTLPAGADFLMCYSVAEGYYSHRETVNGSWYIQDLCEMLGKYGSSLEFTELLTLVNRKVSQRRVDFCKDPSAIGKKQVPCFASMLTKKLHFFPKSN
CFTR F508del cor = correctors of CFTR F508del function in bronchial epithelial cells; CFBE cells, YFP halide quenching; stimulated with forskolin plus potentiator P3; % fluorescence drop versus neutral controls; hit rate 0.36% among 350,000; activity (quench increase), % at 7.58 µM;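 active = mean added fluorescence quench of at least 8% versus neutral control, with both replicates also reaching 8%; inconclusive = only one of the mean or replicate conditions met; inactive = mean below 8% and not both replicates reaching 8%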;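 note: cells transiently co-express mutant CFTR-F508del with the halide-sensitive YFP; corrector assay measuring rescue of mutant channel to the surface after 24 h compound exposure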
PglD DTNB = PglD (C. jejuni) enzyme inhibition; purified PglD enzyme, DTNB colorimetric CoA detection; hit rate 0.098% among 360,000; inhibition, % at 12.5 µM; AID 602405; in the data active = inhibition above about 16%, passing the limit was not always enough; inconclusive = no clear call, values can overlap the other calls
* hit, by the source's call; ? = inconclusive; / = not tested or not shown; ! = not confirmed by another sample; [ ] = remark or other dose.

SMILES | NSD2 inh | HIV Env fusion | ALR H2O2 inh | Casp6 inh | CFTR F508del cor | PglD DTNB
Cc1cc(N/N=C/c2ccccc2O)c2ccccc2n1 | 10.6 | -4.3 | 98.7* | -10.1 | 15.9* | -14.0
Cc1ccc(Sc2nc(-c3ccccc3)nnc2C(F)(F)F)cc1 | -1.3 | -18.0 | 97.8* | / | / | -1.0
COc1cccc(CNC(=O)C[C@@H]2C=C[C@@H](NC(=O)C3CCC3)[C@H](CO)O2)c1 | / | -6.7[16.7 µM] | / | / | -2.1 | /
CO[C@H]1CN(C)C(=O)c2cc(NS(C)(=O)=O)ccc2OC[C@@H](C)N(Cc2cccnc2)C[C@H]1C | / | / | / | / | 1.0 | /
O=C1NCCCC2c3c(cc(Br)c(O)c3Br)OC12N1CCOCC1 (stereo unspecified) | 2.3 | -63.3 | 94.1* | / | / | -0.2
COc1ccc(C(=O)NC(=S)SCC(=O)O)cc1 | -12.5 | -0.4 | / | 24.4 | 0.1 | /
Oc1ccc2ccccc2c1/C=C/c1ccc2c(Br)cc(Br)c(O)c2n1 | -0.1 | 27.7 | / | 0.7 | 13.3* | /
O=C(NC1CCC1)[C@@H]1[C@@H](CO)[C@@H]2Cn3c(ccc(-c4ccccc4)c3=O)[C@@H]2N1CC1CC1 | / | / | / | -1.0 | 0.2 | /
OC[C@H]1[C@@H](c2ccc(C3=CCCC3)cc2)[C@H]2CN(CCC(F)(F)F)CCCCN21 | / | / | / | 2.0 | -0.6 | -0.2
Nc1ccc(Sc2cnn(-c3ccccc3)c(=O)c2Cl)cc1 | 1.6 | / | 91.8* | / | / | 9.2
Cc1cc(CNC(=O)c2cc(-c3ccccc3)nc3ccccc23)nn1C | 3.3 | -6.1 | 12.8 | 0.8 | 2.8 | /
Cc1ccc(-n2c(N)c(C(=O)N3CCCCC3)sc2=S)cc1 | 23.6 | -2.0 | 7.5 | / | / | -0.6
Cc1cc(OCC(=O)Nc2ccncc2)cc(C)c1Br | 1.0 | 46.1* | -8.0 | / | / | -2.3
Cc1ccc(-c2nc(CS(=O)(=O)CC(=O)NCCN3CCOCC3)c(C)o2)cc1 | 0.1 | -0.3 | -3.1 | 3.0 | 1.8 | 5.2
O=C(NCC[C@@H]1CC[C@H](NS(=O)(=O)c2cccc(F)c2)[C@H](CO)O1)C1CC1 | / | -8.0[16.7 µM] | / | -2.5 | -0.5 | -0.3
COc1ccc(NC(=S)N(CCN2CCOCC2)Cc2cc3cc4c(cc3[nH]c2=O)OCCO4)cc1 | 4.1 | 12.4 | -11.0 | 38.2* | -1.6 | -1.9
COc1ccccc1OCC(=O)Nc1ccc(S(=O)(=O)Nc2cc(C)on2)cc1 | -1.2 | -0.4 | 88.8* | 9.7 | 0.2 | -2.6
CCn1c(SCC(=O)Nc2cccc(F)c2)nc2c(c1=O)SC(C)C2 (stereo unspecified) | / | 6.7 | / | -1.7 | 0.4 | -2.2
CC(=O)N1c2ccc(S(=O)(=O)N3CCCC3C(=O)Nc3cccc(F)c3)cc2CC1C (stereo unspecified) | / | 1.7 | -1.3 | -1.1 | 1.9 | 5.0
COc1ccc(S(=O)(=O)N(C)C[C@H]2Oc3ccc(NC(=O)CCN4CCOCC4)cc3CC(=O)N([C@@H](C)CO)C[C@@H]2C)cc1 | / | -17.8[16.7 µM] | / | -1.3 | 0.7 | 1.0
O=C1CC(N2CCc3ccccc32)C(=O)N1c1ccccc1 (stereo unspecified) | -3.6 | -3.0 | 98.7* | 3.6 | 1.1 | 6.2
CC(C)c1ccc(NC2CCCN(C(=O)c3ccnn3C)C2)cc1 (stereo unspecified) | 1.6 | 2.1 | ? | -2.2 | -1.6 | 1.6
NNc1nc(-c2ccccc2)cs1 | 2.4 | -16.8 | 99.1* | 0.2 | -3.9 | -4.7
CC[C@@]12C(=O)N(c3ccc(C)cc3)C(=O)N1[C@H](c1ccc(Br)cc1)[C@@H]1C(=O)N(C(C)(C)C)C(=O)[C@@H]12 | / | 85.6* | -8.6 | -0.4 | 4.7 | -0.1
CCOC(=O)C1=C(C)NC(C)=C(C(=O)OCC)C1C(=O)OCC(=O)NCc1ccccc1 | -2.1 | 1.1 | -17.2 | 3.1 | 0.9 | /
SMILES | NSD2 inh | HIV Env fusion | ALR H2O2 inh | Casp6 inh | CFTR F508del cor | PglD DTNB
CCCOc1cccc(C2C(C(=O)c3ccco3)=C(O)C(=O)N2c2nnc(C)s2)c1 (stereo unspecified) | 15.0 | -11.3 | 5.6 | / | 1.6 | 5.9
CCOC(=O)CSC(=S)NC(=O)c1ccc(OC)cc1 | -1.7 | -6.2 | 100.1* | / | / | /
Cc1occc1C(=O)N1CCCC(Nc2ccc(F)cc2)C1 (stereo unspecified) | 1.8 | / | 98.4* | 1.5 | 1.3 | 1.7
CC(C)c1ccc(NC2CCCN(C(=O)c3ccsc3)C2)cc1 (stereo unspecified) | 10.6 | 3.8 | 98.4* | 2.8 | 0.5 | -2.7
Cc1ccc(N=Nc2ccc(O)c3ncccc23)cc1C | / | -340.7 | -22.5 | 1.5 | 0.2 | 6.6
CC(NC(=O)CSc1nc(=O)cc(N)n1-c1ccccc1)c1ccccc1 (stereo unspecified) | -3.0 | 7.8 | 4.4 | / | / | /
O=[N+]([O-])c1ccc(C(O)CN2CCN(c3ccccc3)CC2)cc1 (stereo unspecified) | -1.6 | -18.7 | 7.0 | -0.4 | -1.0 | -7.1
Cc1ccc(CNC(=O)CSc2ccsc2[N+](=O)[O-])cc1 | 5.8 | -8.5 | -24.9 | 2.2 | 1.5 | /
CN(C)S(=O)(=O)c1cc(NC(=O)CN2CCN(c3ccccc3O)CC2)ccc1Cl | -0.4 | 24.9 | 98.2* | 0.2 | -1.8 | /
COc1ccc(Nc2nc(-c3sc(C)nc3C)cs2)cc1 | 1.4 | ? | 16.8 | 1.6 | 9.1* | 10.8
O=C1OCCC1Sc1nc2ccccc2s1 (stereo unspecified) | -0.6 | / | 98.0* | / | / | 1.7
CN1C(=O)C2C(c3ccc(N(C)C)cc3)=NN(Cc3ccccc3)C2C1=O (stereo unspecified) | 7.0 | 1.0 | 99.4* | -0.6 | 0.9 | /
COc1ccc(CN(C(=O)Cc2c[nH]c3ccccc23)C(C(=O)NC2CCCCC2)c2ccc(C)o2)cc1 (stereo unspecified) | -0.7 | 108.6* | -1.4 | / | / | -2.5
NNC(=O)c1[nH]c2ccc(Cl)cc2c1-c1ccccc1 | -1.2 | -205.8 | 4.4 | -1.5 | 16.8* | /
Nc1ccc2nc(Cc3ccccc3)[nH]c2c1 | 2.5 | 8.1 | 100.2* | -5.9 | -0.5 | -6.1
Cc1ccc(-n2cnc3cc(NCc4cccs4)ccc32)cc1 | 3.5 | -66.7 | 21.5 | / | / | 11.6
CSc1nc(Cl)cc(Nc2ccc(O)cc2)n1 | -1.6 | -36.7 | 99.2* | 2.7 | -1.7 | /
CC(=O)C1=C(c2ccc(Br)cc2)C(=O)c2ccccc2C1=O | / | 140.9* | 2.0 | / | / | 0.6
